Sm TGR inh = blocks Schistosoma mansoni thioredoxin glutathione reductase; Q962Y6; purified TGR, DTNB reduction, TNB absorbance 405 nm; Potency, µM (titrated, usually from 114 µM), actives largely listed as inhibitors; hit rate 3% among 360,000; note: nearly all actives have a fitted effect of over 60% in size
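First, TGR (20 nM dispensed) and NADPH were mixed with compound. Second, a 15 min room-temperature incubation followed. Third, further NADPH and then DTNB were added to start the reaction. Finally, TNB absorbance was monitored kinetically.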
Vaccinia Venus = vaccinia inhibition (Venus reporter); Potency, µM (titrated, usually from 36.5 µM), actives largely listed as inhibitors; Vaccinia virus Venus reporter expression, fluorescence; hit rate 0.46% among 330,000; calls by dose curve; tested in A549 cells; note: nearly all actives have a fitted effect of over 30% in size
Vaccinia mCherry = inhibitors of vaccinia virus infection (mCherry reporter signal); Vaccinia virus mCherry reporter infection, fluorescence; Potency, µM (doses to about 36.5 µM), usual class: inhibitors; hit rate 0.63% among 310,000; AID 720579; calls by dose curve; tested in A549 cells; note: nearly all actives have a fitted effect of over 35% in size
FMDV antiviral = blocks foot and mouth disease virus | hit rate 1.2% among 410,000 | Potency, µM (highest dose often 57.9 µM), usual class: inhibitors | FMDV antiviral cell-based qHTS; calls by dose curve; tested in HEK293T cells; note: read-out not given here; nearly all actives have a fitted effect of over 45% in size
HCMV inh = human cytomegalovirus inhibition | HFF cells, HCMV-luciferase reporter, 72 h; stronger effect = lower value | activity change, negative = inhibition, % at 57.5 µM | hit rate 4.5% among 410,000 | AID 1259415; in the data active = activity change below about -60%; inconclusive = no clear call, values can overlap the other calls; inactive = above about -39%
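Two-dose cell screen: HFF monolayers treated with compounds and infected with luciferase-expressing HCMV at 1 PFU/cell, 72 h at 37C, then lysed for luciferase measurement.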
HCV inh = blocks hepatitis C virus; Huh7.5.1 HCVcc-Cre infection, luciferase reporter, 44 h; Potency, µM (doses to about 41.8 µM), hits mostly inhibitors; hit rate 3.4% among 340,000; AID 651820
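Whole-lifecycle infectious HCVcc-Cre system; cells 1,000/well, compound then virus (~0.5 moi) added 4 h after plating, 44 h culture. Luciferase read 15 sec following 15 min substrate incubation, room temp.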
Numbers stand for hits; [ ] = remark or other dose. In the library only some 9.3% were active in any assay of this set; here they are far more common. Unless noted, calls come from the whole dose curve; as a rule, active = well fitted curve in the direction sought with a large enough effect; inconclusive = small, poorly fitted or top-dose-only effect, or another doubt; inactive = no such curve, though single readings can be large; an effect the other way counts as inactive or inconclusive.

`Cc1cn2c(=O)cc(COC(=O)c3cccc(NC(=O)COc4ccc(Cl)cc4)c3)nc2s1` gave Sm TGR inh inactive, Vaccinia Venus inactive, Vaccinia mCherry inactive, FMDV antiviral inactive and HCMV inh inactive.
For CCOC(=O)Nc1ccc2c(COC(=O)CNS(=O)(=O)c3cccc(Br)c3)cc(=O)oc2c1 the results were Sm TGR inh inactive, Vaccinia Venus inactive, Vaccinia mCherry inactive, FMDV antiviral inactive, HCMV inh inactive and HCV inh inactive.
For Cc1oc(-c2ccc(Cl)cc2)nc1CS(=O)CC(=O)NCCN1CCCC1 (stereo not drawn) the results were Sm TGR inh inactive, Vaccinia Venus inactive, Vaccinia mCherry inactive, FMDV antiviral inactive, HCMV inh inactive and HCV inh inactive.
O=c1[nH]nc(-c2ccccc2)c2ccccc12 was read as Sm TGR inh inactive, Vaccinia Venus inactive, Vaccinia mCherry inactive, FMDV antiviral inactive, HCMV inh inactive and HCV inh inactive.
`O=[N+]([O-])c1cccc(-c2nc(-c3cccs3)c(-c3cccs3)[nH]2)c1` gave Sm TGR inh inactive, Vaccinia Venus inconclusive, Vaccinia mCherry inactive, FMDV antiviral inconclusive, HCMV inh inactive and HCV inh 12.6µM.
O=S(=O)(c1ccccc1)c1nc(-c2ccco2)oc1NCc1cccnc1 was read as Sm TGR inh 25.1µM, Vaccinia Venus inactive, FMDV antiviral inactive, HCMV inh inconclusive and HCV inh inactive.
CCC(=O)Nc1ccc2c(c1)nc1n2CCN(CCOC)C1 was read as Sm TGR inh inconclusive, FMDV antiviral inactive, HCMV inh inactive and HCV inh inactive.
`COc1ccc(-c2nn(-c3ccccc3)cc2/C=N/O)cc1` gave Sm TGR inh inactive, FMDV antiviral 14.1µM, HCMV inh inactive and HCV inh inactive.
For c1ccc(CCn2c3ccccc3c3nnc(SCc4ccc5nonc5c4)nc32)cc1 the results were Sm TGR inh inactive, Vaccinia Venus inactive, Vaccinia mCherry inactive, FMDV antiviral inconclusive, HCMV inh -81 and HCV inh inconclusive.
Screening CCN(CC)c1nc(-c2ccccn2)nc(-c2ccccc2)c1C#N returned Sm TGR inh inactive, Vaccinia Venus inconclusive, Vaccinia mCherry inconclusive, FMDV antiviral inconclusive, HCMV inh -93 and HCV inh 6.3µM.
`CC(C)[C@@H](C)/C=C/[C@@H](C)[C@H]1CC[C@@H]2[C@]1(C)CCC1[C@]23C=C[C@]2(C[C@@H](O)CC[C@]12C)N(c1ncc(C(F)(F)F)cc1Cl)O3` (stereo partly drawn) gave HCMV inh inactive.
Screening COc1cc(-c2[nH]ncc2CN2CCN(c3cccc(C)n3)CC2)cc(OC)c1OC returned Sm TGR inh inactive, Vaccinia Venus inactive[7.34 µM], Vaccinia mCherry inactive[7.34 µM], FMDV antiviral inactive, HCMV inh inactive and HCV inh 11µM.
`COc1ccc(NC(=O)c2cc(-c3ccc(C)c(C)c3O)n[nH]2)cc1Cl` gave Sm TGR inh inactive, Vaccinia Venus inactive, Vaccinia mCherry inactive, FMDV antiviral inconclusive, HCMV inh inactive and HCV inh 2.5µM.
`Cc1ccc(-n2c(=O)[nH]c3c(C(N)=O)nc(CC(C)C)nc32)cc1` gave Sm TGR inh inactive, Vaccinia Venus inconclusive, Vaccinia mCherry inconclusive, FMDV antiviral inactive, HCMV inh inactive and HCV inh inconclusive.
O=C(c1cc(-c2ccc(O)cc2)on1)N1CCN(c2ccccc2)CC1 was read as Sm TGR inh inactive, Vaccinia Venus inactive, Vaccinia mCherry inconclusive, FMDV antiviral inconclusive, HCMV inh inactive and HCV inh inactive.
Screening O=C(Nc1nc2ccc(F)cc2s1)c1ccc([N+](=O)[O-])o1 returned Vaccinia Venus 10µM, Vaccinia mCherry inconclusive, FMDV antiviral inactive and HCMV inh inconclusive.
Screening Cc1ccc([C@@H]2CC(=O)[C@@H]3CN(S(=O)(=O)c4ccc(C)cc4)[C@H](c4ccccc4)C[C@@H]3N2S(=O)(=O)c2ccc(Cl)cc2)cc1 returned Vaccinia Venus inactive, Vaccinia mCherry inactive, FMDV antiviral inactive and HCMV inh inactive.
`O=C(/C=C/c1ccco1)Nc1ccc(N2CCCC2)cc1` gave Sm TGR inh inactive, Vaccinia Venus inactive, Vaccinia mCherry inactive, FMDV antiviral inactive, HCMV inh inactive and HCV inh inactive.
c1ccc(C2c3c(ccc4ccccc34)Oc3ncn4nc(-c5ccco5)nc4c32)cc1 (stereo not drawn) was read as Sm TGR inh inactive, Vaccinia Venus inactive, Vaccinia mCherry inactive, FMDV antiviral inactive, HCMV inh inactive and HCV inh inconclusive.
`COc1cc(C2C3=C(COC3=O)OC(C)(C)Oc3cc4c(cc32)OCO4)cc(OC)c1OC` (stereo not drawn) gave Vaccinia Venus inconclusive, Vaccinia mCherry inconclusive, FMDV antiviral inactive, HCMV inh -79.9 and HCV inh inconclusive.
Screening CC(=O)N1CCCc2cc(S(=O)(=O)NC(C(=O)NC(C)c3ccccc3)C(C)C)ccc21 (stereo not drawn) returned Sm TGR inh inactive, FMDV antiviral inactive, HCMV inh inactive and HCV inh inconclusive.
`CC1=C(C(=O)Nc2cccc(C(=O)NC(C)C)c2)SCCO1` gave Sm TGR inh inactive, Vaccinia Venus inactive, Vaccinia mCherry inactive, FMDV antiviral inactive, HCMV inh inactive and HCV inh inactive.
Cc1ccc(-c2cc(-c3ccc(F)cc3)nc(N)c2C#N)o1 was read as Sm TGR inh 5.6µM, Vaccinia Venus inactive, FMDV antiviral inconclusive, HCMV inh inactive and HCV inh inconclusive.
COc1ccccc1OCC(=O)NNc1c2ccccc2nc2ccccc12 was read as Sm TGR inh inactive, FMDV antiviral inactive, HCMV inh -92.2 and HCV inh 0.562µM.
Screening Cc1ccccc1CN1CCCN(Cc2ccc(Cl)cc2)S1(=O)=O returned Sm TGR inh inactive, Vaccinia Venus inactive, Vaccinia mCherry inactive, FMDV antiviral inactive, HCMV inh -60.0 and HCV inh inactive.
Screening O=C(COC(=O)CCc1ccc(S(=O)(=O)N2CCCCC2)cc1)Nc1cccc2ccccc12 returned Sm TGR inh inactive, Vaccinia Venus inactive, Vaccinia mCherry inactive, FMDV antiviral inactive, HCMV inh -106.3 and HCV inh inactive.
For Cc1ccc(-n2nc(-c3cccnc3)cc2C(=O)N2CCOCC2)c(C)c1 the results were Sm TGR inh inactive, Vaccinia Venus inactive, Vaccinia mCherry inactive, FMDV antiviral inactive, HCMV inh inactive and HCV inh inactive.
Screening O=C(NCc1cccc(Cl)c1)c1cnc(N2CCOCC2)c2ccccc12 returned Sm TGR inh inactive, Vaccinia Venus inactive, Vaccinia mCherry inactive, FMDV antiviral inactive and HCMV inh inactive.
CCN(C(=O)CCc1nc(-c2ccc(C)cc2)no1)c1cccc(Cl)c1 was read as Sm TGR inh inactive, Vaccinia Venus inactive, Vaccinia mCherry inactive, FMDV antiviral inactive and HCMV inh inactive.
COc1ccc(-n2c(O)c(/C=N/Nc3nc(C)cc(C)n3)c3ccccc3c2=O)cc1OC was read as Sm TGR inh inactive, Vaccinia Venus inconclusive, Vaccinia mCherry inconclusive, FMDV antiviral inactive, HCMV inh -94 and HCV inh 2.8µM.

High-throughput results from PubChem BioAssay.
